High-throughput results deposited in PubChem by SRMLSC.
Compounds with a hit are over-represented: about 6.5% of the library has one in this group of screens.
PMK inhibit: S. pneumoniae PMK inhibition; purified PMK, PK/LDH-coupled NADH absorbance 340 nm; inhibition, % at 10 µM; hit rate 0.49% among 65,000;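 active = top-ranked compounds by inhibition in the single 10 µM screen, taking a fixed number of the strongest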;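 also: 0% = full reaction with DMSO carrier and 100% = background rate without enzyme reaction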
DPM-DC inhibit: blocks S. pneumoniae diphosphomevalonate decarboxylase | purified DPM-DC, PK/LDH coupled NADH fluorescence | calls only at 10 µM | hit rate 0.49% among 65,000;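 active = the 320 compounds with the highest percent inhibition in the single-dose primary screen, excluding strongly autofluorescent ones, cut at about 32% in these data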;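 also: kinetic rate of NADH fluorescence loss reporting ADP formed by the decarboxylase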
MK inhibit: inhibitors of Streptococcus pneumoniae mevalonate kinase | AID 555 | hit rate 0.48% among 65,000 | purified MK, PK/LDH-coupled NADH absorbance 340 nm | inhibition, % at 10 µM;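 active = ranked among the strongest by inhibition in the single 10 µM screen, a fixed top-ranked set picked for dose follow-up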
Abs 340nm: compounds absorbing at 340 nm; compound absorbance at 340 nm, fold over control; 65,000 tested, under 10 active; AID 708; fold change at 10 µM;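 active = at 10 µM dose, initial 340 nm absorbance at least 2 fold that of control wells; inactive = change under 2 fold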;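 also: initial absorbance extrapolated from kinetic A340 decline of NADH oxidation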
Fluor 339 460: intrinsic fluorescence of library compounds, ex339/em460 – biochemical, MLSMR library, data from DPM-DC assay, artefact control, profiling panel | fluorescence fold increase at 10 µM | compound autofluorescence, ex339/em460 nm, NADH buffer; stronger effect = higher value; 1 = no-compound wells, NADH background | hit rate 5.5% among 65,000;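 active = at 10 µM, mean starting fluorescence two-fold or more over control wells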;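 also: signal is the first read of a kinetic run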
NADH enzymes: blocks coupling enzymes of NAD/NADH assays | coupled PK/LDH NADH assays, four targets | IC50, µM (highest dose often 10 µM), for inactives: at the highest dose inhibition | hit rate 0.02% among 65,000 | AID 774;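 active = single-dose screening hits from any of four coupled enzyme assays that gave an IC50 when retested across doses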;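 also: the DPM-DC format reads NADH fluorescence rather than 340 nm absorbance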
Active calls of the source: *; i = inactive; . = no result given; + = active, no number; [ ] = another dose, or the depositor's remark.

SMILES	PMK inhibit	DPM-DC inhibit	MK inhibit	Abs 340nm	Fluor 339 460	NADH enzymes
Cc1cc(C)c2cc(CN(CC3CCCO3)C(=O)NC3CCCCC3)c(=O)[nH]c2c1 (stereo not given)	16.0	i	1.0	1.04	1.37	5.0%
O=C(O)CCSc1nc2ccccc2s1	4.0	i	0.0	1.06	1.13	1.0%
COCC(=O)Nc1nc2n(n1)C(c1ccc(OC)cc1)CC(c1ccc(OC)cc1)N2 (stereo not given)	0.0	i	6.0	1.04	1.96	4.0%
Cc1ccc(-c2ccc(CCC(=O)O)n2Cc2ccco2)cc1	15.0	i	8.0	1.04	1.27	8.0%
CCN(CC)CCCN1C(=O)C(=O)/C(=C(/O)c2ccc3c(c2)CC(C)O3)C1c1cccnc1 (stereo not given)	4.0	i	0.0	1.03	1.12	1.0%
O=C(Cn1ncc2c(=O)oc3ccccc3c21)NC1CC1	10.0	i	3.0	0.99	1.11	4.0%
COc1ccc(S(=O)(=O)N2CCN(C(=O)NC3CCCCC3)CC2)cc1OC	7.0	i	11.0	1.04	1.1	8.0%
COCCNc1cc(C)c(C#N)c2nc3ccccc3n12	5.0	.	9.0	1.04	2.33*	7.0%
C1=C(c2ccc(-c3ccccc3)cc2)Nc2ncnn2C1c1ccco1 (stereo not given)	10.0	.	8.0	1.08	3.85*	9.0%
N#Cc1nc(-c2cccs2)oc1NCCCN1CCOCC1	0.0	.	9.0	1.11	2.26*	5.0%
COc1cccc(CNCc2ccccn2)c1OC	12.0	i	53.0*	1.02	1.08	22.0%
c1ccc2c(c1)OCC(c1nnc3sc(-c4ccc5c(c4)OCO5)nn13)O2 (stereo not given)	10.0	i	0.0	1.04	2.57*	6.0%
CN(C)Cc1nc2ccccc2c(=O)n1Cc1nc(-c2cc3ccccc3o2)cs1	19.0	+	4.0	1.01	0.84	19.0%
COc1ccc(-n2nc(C(=O)NCc3ccco3)c3c4ccccc4n(C)c3c2=O)cc1Cl	16.0	+	11.0	1.08	3.59*	20.0%
Nc1nc(SCC(=O)C23CC4CC(CC(C4)C2)C3)n[nH]1	11.0	i	2.0	0.96	1.11	4.0%
O=c1c2ccccc2oc2ncccc12	8.0	i	9.0	1.09	1.22	6.0%
O=C1CSC(c2cn(-c3ccccc3)nc2-c2cc3ccccc3oc2=O)N1Cc1ccco1 (stereo not given)	14.0	.	7.0	1.02	5.02*	11.0%
CC(C)CCNc1nc2c(cc1C#N)COC(C)(C)C2	0.0	.	5.0	1.03	2.25*	3.0%
CC(=O)Nc1nn(C)c2nc3cc(C)ccc3cc12	3.0	i	11.0	1.07	1.99	9.0%
CC1(C)CC(=O)C2=C(C1)NC(Nc1nc3ccccc3o1)=NC21CCCCC1	1.0	i	3.0	1.1	2.37*	4.0%
CC(C)C1N=C2c3ccccc3N=C(SCC(=O)NCCc3ccc(S(N)(=O)=O)cc3)N2C1=O (stereo not given)	8.0	i	10.0	1.03	2.4*	7.0%
COC(=O)CNc1nc(OC)nc(N(C)C)n1	8.0	i	9.0	1.02	1.08	8.0%
CC(Sc1ncc(C#N)c(N)n1)C(=O)Nc1ccccc1 (stereo not given)	26.0*	i	0.0	1.01	1.05	9.0%
O=c1[nH]c(N2CCc3ccccc3C2)nc2c1CCCC2	6.0	i	8.0	1.04	1.08	5.0%
CC1Cc2ccccc2N1C(=O)c1cc2c(=O)n3ccccc3nc2n1C (stereo not given)	7.0	i	0.0	1.05	1.74	2.0%
SMILES	PMK inhibit	DPM-DC inhibit	MK inhibit	Abs 340nm	Fluor 339 460	NADH enzymes
O=S(=O)(NC1CCc2ccccc21)c1ccc(S(=O)(=O)N2CCCC2)cc1 (stereo not given)	1.0	i	4.0	1.03	1.06	2.0%
CCCCc1c(C)c2ccc(OC)c(/C(C)=N\O)c2oc1=O	9.0	i	.	1.11	2.48*	12.0%
CC(=O)NCC1=C(NC(C)=O)C2CC1C(C)(C)C2C (stereo not given)	0.0	i	0.0	1.06	1.13	0.0%
Cc1cc2ccccc2c(=O)n1CC(=O)N(C)c1ccc(F)cc1	1.0	i	5.0	1.04	1.32	1.0%
COC(=O)c1cc(NS(=O)(=O)c2ccc3c(c2)CCC(=O)N3)cc(C(=O)OC)c1	16.0	i	0.0	0.98	1.48	7.0%
O=S1(=O)N=C2CCCCCN2C(c2ccncc2)N1 (stereo not given)	8.0	i	5.0	0.99	1.02	4.0%
Cc1ccc(C2C3CN(C(C)C)CC=C3C(C#N)=C(N)C2(C#N)C#N)cc1 (stereo not given)	0.0	+[fluoresces]	5.0	0.99	2.28*	2.0%
Cc1sc2c(c1C)CN(Cc1ccco1)CN2C(=O)c1ccccc1	16.0	i	0.0	1.03	1.15	5.0%
COc1cccc(N2CC(O)=C(c3nc4ccccc4c(=O)[nH]3)C2=N)c1	21.0	.	3.0	1.1	2.09*	12.0%
Cc1ccccc1-n1c(C)nnc1SCC(=O)N1CC(=O)Nc2ccccc21	18.0	i	0.0	1	1.01	6.0%
Cc1sc2nc(SCC(=O)c3cc(C)n(CC4CCCO4)c3C)n(C(C)C)c(=O)c2c1C (stereo not given)	0.0	i	4.0	1.07	1.04	2.0%
CSc1nnc(NC(=O)c2cc3ccccc3oc2=O)s1	0.0	i	0.0	1.08	0.97	1.0%
Nc1c(C(=O)Nc2ccc(Cl)cc2)oc2ccccc12	16.0	.	6.0	1.14	2.12*	11.0%
Cc1cc(N2CCOCC2)c2c(N)c(Br)cc(C)c2n1	9.0	+	3.0	1.08	0.68	16.0%
CCCCN(C)CCNC(=O)c1c[nH]c2ccc(S(=O)(=O)N(CC)CC)cc2c1=O	19.0	i	0.0	1.06	3.17*	13.0%
CCSc1nc(-c2ccc(OC)cc2)ccc1C#N	0.0	i	2.0	1.01	2*	1.0%
COc1ccc(NC(=O)NCCCN2CCCC2=O)cc1	19.0	i	11.0	0.99	1.07	12.0%
CCCc1cc(=O)oc2cc(C)cc(OCc3nn[nH]n3)c12	13.0	.	7.0	1.05	3.83*	10.0%
Cc1nn2cc(-c3ccc(-c4ccccc4)cc3)nc2s1	15.0	i	5.0	1.13	2.24*	10.0%
CCCCn1c2nc3ccccc3nc2c2c(=O)n(CCC(C)C)cnc21	0.0	i	0.0	1.04	1.79	1.0%
CC(C)Sc1nc2sc3c(c2c2nnc(SCC(=O)NCc4ccco4)n12)CCCC3	5.0	i	5.0	1.05	1.1	3.0%
COc1ccccc1-c1ccc(C(=O)O)o1	12.0	i	0.0	1.04	3.3*	9.0%
CCOc1cccc2cc(-c3cn4cc(C)ccc4n3)c(=O)oc12	5.0	.	1.0	1.06	5.05*	3.0%
N#Cc1cc2c(nc1SCC(=O)Nc1nccs1)CCCCC2	0.0	i	7.0	1	1.76	5.0%
CN1C(=S)SC(C)(C)C1(C)NO (stereo not given)	14.0	i	3.0	1.03	1.11	6.0%
CN(C)C(CNC(=O)CN1C(=O)NC2(CCc3ccccc32)C1=O)c1ccco1 (stereo not given)	18.0	i	3.0	0.94	1.01	7.0%
Cc1ccc(S(=O)(=O)NC(=O)c2cc(C)n(CCCn3ccnc3)c2C)cc1	17.0	i	0.0	0.97	1.04	4.0%
